Measurements: PubChem BioAssay (NCATS)
Records with an inconclusive call do not appear. The source made the active and inactive calls. Unless noted, calls follow the shape of the dose curve; as a rule, active = well fitted curve in the direction sought with a large enough effect; inconclusive = small, poorly fitted or top-dose-only effect, or another doubt; inactive = no such curve, though single readings can be large; an effect the other way counts as inactive or inconclusive.

Experiments:
[1] = target: Lysosomal acid glucosylceramidase (Homo sapiens) (UniProt P04062); assay: Glucocerebrosidase-p2 (AID 348; in the data active = potency below about 10 µM; also: potency is read from the fitted curve at half-maximal effect); details: purified GBA, blue fluorogenic substrate, 40 min
Sequence of Lysosomal acid glucosylceramidase (Homo sapiens) (P04062 whole entry, looked up): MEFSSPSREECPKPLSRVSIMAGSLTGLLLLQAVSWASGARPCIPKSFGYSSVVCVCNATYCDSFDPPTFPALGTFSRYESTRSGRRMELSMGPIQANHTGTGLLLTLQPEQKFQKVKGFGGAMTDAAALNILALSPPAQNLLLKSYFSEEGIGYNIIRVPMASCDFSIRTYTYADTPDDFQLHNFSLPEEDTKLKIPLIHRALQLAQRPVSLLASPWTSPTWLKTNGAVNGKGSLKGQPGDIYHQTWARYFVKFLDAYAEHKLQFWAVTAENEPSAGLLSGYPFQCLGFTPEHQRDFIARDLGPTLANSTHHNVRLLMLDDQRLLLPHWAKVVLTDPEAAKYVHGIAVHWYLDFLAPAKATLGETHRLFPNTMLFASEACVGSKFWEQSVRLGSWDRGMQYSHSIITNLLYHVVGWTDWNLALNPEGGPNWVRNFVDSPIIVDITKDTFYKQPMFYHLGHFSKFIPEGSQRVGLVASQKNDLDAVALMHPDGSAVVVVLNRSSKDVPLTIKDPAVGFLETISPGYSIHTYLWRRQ
How it was run: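 Compounds titrated from 0.6 nM upwards against 0.2 nM enzyme in pH 5.9 citric acid/KH2PO4, taurocholate, tween-20; blue fluorogenic substrate 80 uM, 40 min room temperature, stopped and read Ex 365/Em 440 for AC50.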

[2] = AP1 Signaling Pathway (AID 357; active = well fitted curve in either direction with a large enough effect, not every such curve was filed as active; also: % is scaled to controls: 0 for no effect and ±100 for the full control effect); details: ME-180 AP-1-bla reporter, EGF-induced, beta-lactamase ratio, 5 h; at 7.69 µM (top of the series) unless noted
How it was run: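 Titration-series screen for positive or negative modulators of EC50 EGF-induced signaling in ME-180 cells carrying an AP-1-driven beta-lactamase reporter. After 5 hours at 37 degrees Celsius, CCF4 460nm/530nm emission ratio gave %Activity; AC50 values derived.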

[3] = target: Cytochrome P450 1A2 (Homo sapiens) (UniProt P05177); assay: p450-cyp1a2 (AID 410; calls by dose curve; also: potency is read from the fitted curve at half-maximal effect;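 as to activity change, negative = inhibition: -100% = full effect of reference inhibitor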); details: recombinant CYP1A2, luciferin-ME demethylation, luminescence; series mostly up to 57 µM
Sequence of Cytochrome P450 1A2 (Homo sapiens) (P05177 whole entry, looked up): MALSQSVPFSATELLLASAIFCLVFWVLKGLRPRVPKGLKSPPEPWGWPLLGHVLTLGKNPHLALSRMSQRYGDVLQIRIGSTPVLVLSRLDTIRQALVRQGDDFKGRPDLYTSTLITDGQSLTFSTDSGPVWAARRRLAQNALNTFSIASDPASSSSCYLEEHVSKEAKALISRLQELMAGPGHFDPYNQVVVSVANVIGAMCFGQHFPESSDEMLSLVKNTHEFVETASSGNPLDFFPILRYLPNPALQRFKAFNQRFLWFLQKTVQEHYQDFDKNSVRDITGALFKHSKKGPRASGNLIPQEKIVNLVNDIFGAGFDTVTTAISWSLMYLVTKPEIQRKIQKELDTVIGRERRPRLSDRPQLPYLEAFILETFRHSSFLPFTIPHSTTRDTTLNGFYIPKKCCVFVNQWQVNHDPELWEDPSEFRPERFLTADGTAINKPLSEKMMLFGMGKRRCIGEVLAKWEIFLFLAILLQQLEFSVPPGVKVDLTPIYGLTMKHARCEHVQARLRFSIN
How it was run: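 Luminescent readout of luciferin formed from Luciferin-ME by human CYP1A2; data normalized against complete inhibition by 57 uM furafylline. Enzyme 20nM, substrate 100uM at Km, 100mM KPO4 buffer, 60 min reaction at room temperature.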

[4] = NFAT Signaling Pathway (AID 444; active = well fitted curve in either direction with a large enough effect, not every such curve was filed as active;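 also: carbachol stimulus at about its EC50 of 1 µM final; % is scaled to controls: 0 for no effect and ±100 for the full control effect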); details: Jurkat NFAT-bla M1, carbachol, beta-lactamase ratio, 5 h; at 7.69 µM (top of the series) unless noted
How it was run: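 Read-out: CCF4 FRET ratio (460 nm/530 nm) after 1 h RT dye loading, used for %activity and AC50 from titration series. Cells: Jurkat NFAT-β-lactamase/M1 line, treated with compound plus 1 uM carbachol for 5 h, 37 °C.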

[5] = Stat Signaling Pathway (AID 446; active = well fitted curve in either direction with a large enough effect, not every such curve was filed as active;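 also: ME-180 cervical cancer cells given 40 pM IL-6 alongside compound; SIE-controlled beta-lactamase reporter measured as 460/530 nm FRET emission ratio; % is scaled to controls: 0 for no effect and ±100 for the full control effect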); details: ME-180 SIE beta-lactamase reporter, IL-6 stimulated, 5 h; at 7.69 µM (top of the series) unless noted
How it was run: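 IL-6/STAT signaling read in ME-180 cells via an SIE beta-lactamase reporter. Stimulus was 40 pM IL-6 (its AC50) for 5 hrs, so both activation and inhibition register.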

[6] = target: Glucocorticoid receptor (Homo sapiens) (UniProt P04150); assay: GR-GFP Redistribution (AID 450;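 active = compounds whose dose series gives a full or clear partial fitted curve of increased nuclear translocation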; also: potency is read from the fitted curve at half-maximal effect); details: U2OS GR-GFP nuclear translocation, laser cytometry, 2 h
Sequence of Glucocorticoid receptor (Homo sapiens) (P04150 whole entry, looked up, the tested form may be a part): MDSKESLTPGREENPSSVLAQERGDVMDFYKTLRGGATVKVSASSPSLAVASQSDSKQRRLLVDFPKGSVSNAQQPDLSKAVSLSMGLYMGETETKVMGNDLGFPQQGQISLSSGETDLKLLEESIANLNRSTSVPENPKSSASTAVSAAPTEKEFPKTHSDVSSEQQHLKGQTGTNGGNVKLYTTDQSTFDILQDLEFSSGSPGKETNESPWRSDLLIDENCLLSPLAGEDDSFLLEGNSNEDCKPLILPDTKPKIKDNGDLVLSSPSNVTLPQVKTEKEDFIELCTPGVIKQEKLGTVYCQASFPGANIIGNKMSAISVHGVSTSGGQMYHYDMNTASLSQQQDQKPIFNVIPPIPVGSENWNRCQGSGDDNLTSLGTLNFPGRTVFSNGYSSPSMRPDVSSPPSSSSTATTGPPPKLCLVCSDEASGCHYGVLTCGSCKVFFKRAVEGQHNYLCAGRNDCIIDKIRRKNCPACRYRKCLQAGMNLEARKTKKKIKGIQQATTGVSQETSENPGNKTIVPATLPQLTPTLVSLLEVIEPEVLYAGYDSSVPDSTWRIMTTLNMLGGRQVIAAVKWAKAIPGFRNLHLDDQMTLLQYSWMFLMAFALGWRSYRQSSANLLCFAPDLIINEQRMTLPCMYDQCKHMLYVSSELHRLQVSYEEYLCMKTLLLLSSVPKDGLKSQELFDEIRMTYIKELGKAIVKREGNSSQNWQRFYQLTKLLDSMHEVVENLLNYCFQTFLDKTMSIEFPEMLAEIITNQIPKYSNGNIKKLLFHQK

[7] = target: Glucocorticoid receptor (Homo sapiens) (UniProt P04150); assay: GR-EFC Redistribution (AID 451; calls by dose curve; also: potency is read from the fitted curve at half-maximal effect); details: CHO-K1 GR-EFC translocation, beta-gal luminescence, 2 h
How it was run: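 Translocation of GR-ED fusion to nuclear EA restores b-gal, read by luminescence after 1 h room-temperature detection. Engineered CHO-K1 biosensor cells, 1,000/well, exposed 2 h at 37 C to titrations up to 46 uM final.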

[8] = target: Mitogen-activated protein kinase 10 (Mus musculus) (UniProt Q61831); assay: JNK3 AlphaScreen Assay (AID 530; active = well fitted curve in either direction with a large enough effect, not every such curve was filed as active;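 also: kinase came from lysate of stimulated human HepG2 cells; signal reports phosphorylation of biotinylated GST-cJun 1-79 at Ser73 with 10 µM ATP; % is scaled to controls: 0 for no effect and ±100 for the full control effect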); details: JNK3 lysate, c-Jun phosphorylation; series mostly up to 57.1 µM
How it was run: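 Compound titrations were preincubated 15 minutes at room temperature with substrate, antibody and pre-activated JNK3-containing HepG2 lysate. Reactions were started with 10 uM ATP and stopped with EDTA-containing bead buffer for AlphaScreen detection.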

[9] = target: Cytochrome P450 3A4 (Homo sapiens) (UniProt P08684); assay: qHTS Assay for Activators of Cytochrome P450 3A4 (AID 885); details: recombinant CYP3A4, Luciferin-PPXE luminescence, 60 min; series mostly up to 57.1 µM; also: nearly all actives have a fitted effect of over 65% in size
Sequence of Cytochrome P450 3A4 (Homo sapiens) (P08684 whole entry, looked up): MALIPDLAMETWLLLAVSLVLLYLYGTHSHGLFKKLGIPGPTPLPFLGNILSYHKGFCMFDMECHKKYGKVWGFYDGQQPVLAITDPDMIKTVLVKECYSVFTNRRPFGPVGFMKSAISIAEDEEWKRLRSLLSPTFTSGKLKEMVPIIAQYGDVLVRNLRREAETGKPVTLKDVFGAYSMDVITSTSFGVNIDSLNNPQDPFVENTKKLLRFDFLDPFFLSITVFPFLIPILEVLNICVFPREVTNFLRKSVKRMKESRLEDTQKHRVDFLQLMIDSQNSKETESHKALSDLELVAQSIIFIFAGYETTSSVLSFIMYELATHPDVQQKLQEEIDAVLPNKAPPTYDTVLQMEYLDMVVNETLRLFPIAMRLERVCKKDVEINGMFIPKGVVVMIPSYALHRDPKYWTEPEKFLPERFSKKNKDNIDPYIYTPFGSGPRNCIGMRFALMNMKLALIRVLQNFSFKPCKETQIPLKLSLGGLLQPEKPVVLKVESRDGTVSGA
How it was run: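 Quantitative HTS format: compounds preincubated with 20nM human CYP3A4 and Luciferin-PPXE substrate at KM, reaction started by NADPH regeneration, stopped after 60 min, luciferase luminescence read 20 min later.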

[10] = qHTS Assay for Identification of Small Molecule Agonists for Hypoxia Response Element Signaling Pathway (AID 914; active = well fitted activation curve with a large enough effect in the signal ratio, with a control signal flat, not every such curve was filed as active; the % refers to the signal ratio; also: % of control where 0% means no effect); details: ME-180 (cervical carcinoma) HRE-bla reporter, beta-lactamase ratio, CoCl2, 17 h; activation: stronger effect = higher value
How it was run: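 HRE-bla ME-180 assay for agonist-like enhancement of an EC50 CoCl2 stimulus: 17 h at 37 degrees Celsius, CCF4 for 2.5 h, ratiometric 460/530 nm signal converted to %Activity and fitted to AC50.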

[11] = qHTS Assay for Lipid Storage Modulators (AID 1519; calls by dose curve); details: Drosophila S3 cells, BODIPY lipid droplet/cell ratio, laser cytometry, cells loaded with oleic acid; for activity change, negative = inhibition: at 57.5 µM (top of the series)
How it was run: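 Cells seeded at 5,000 per well were treated with compounds over a concentration series and loaded with oleic acid (400 uM, as added). Lipid droplet fluorescence (488 nm excitation, 500-530 nm channel) was read by laser-scanning cytometry and normalized to 20 uM Triacsin C.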

[12] = target: Dual specificity protein kinase CLK4 (Homo sapiens) (UniProt Q9HAZ1); assay: qHTS Assay for Inhibitors of CDC-like Kinase 4 (Kinase-Glo Assay) (AID 1770); details: recombinant Clk4, Kinase-Glo ATP depletion luminescence; series mostly up to 66.7 µM; also: nearly all actives have a fitted effect of over 65% in size; also: potency is read from the fitted curve at half-maximal effect
Sequence of Dual specificity protein kinase CLK4 (Homo sapiens) (Q9HAZ1 whole entry, looked up): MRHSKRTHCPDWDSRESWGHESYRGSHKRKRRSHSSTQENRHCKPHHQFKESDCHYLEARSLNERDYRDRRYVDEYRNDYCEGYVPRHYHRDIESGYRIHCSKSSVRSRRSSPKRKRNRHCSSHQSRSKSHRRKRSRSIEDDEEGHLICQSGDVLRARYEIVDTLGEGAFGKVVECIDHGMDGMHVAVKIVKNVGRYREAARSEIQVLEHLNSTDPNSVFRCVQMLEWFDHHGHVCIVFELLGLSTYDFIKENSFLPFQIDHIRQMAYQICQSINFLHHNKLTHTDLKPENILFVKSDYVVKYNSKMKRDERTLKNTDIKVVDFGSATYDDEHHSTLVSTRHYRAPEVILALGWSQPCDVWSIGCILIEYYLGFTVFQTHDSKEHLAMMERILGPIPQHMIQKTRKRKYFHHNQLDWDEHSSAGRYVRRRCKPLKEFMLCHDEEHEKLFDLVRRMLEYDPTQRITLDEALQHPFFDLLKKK
How it was run: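 Recombinant human Clk4 (25 nM) phosphorylated RS repeat peptide (100 uM) with 1 uM ATP in Tris pH 7.5/MgCl2/EGTA/DTT/Triton buffer for 4.5 h at room temperature. Residual ATP was quantified by Kinase-Glo luciferase luminescence.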

[13] = target: Dual specificity protein kinase CLK4 (Homo sapiens) (UniProt Q9HAZ1); assay: qHTS Assay for Inhibitors of CDC-like Kinase 4 (ADP-Glo Assay) (AID 1771); details: recombinant CLK4, ADP-Glo luminescence; series mostly up to 80 µM; also: nearly all actives have a fitted effect of over 70% in size; also: potency is read from the fitted curve at half-maximal effect
How it was run: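 Luminescence from ADP-Glo reports ADP produced by 25 nM Clk4 acting on 100 uM RS repeat peptide with 1 uM ATP over 1 hr at room temperature; residual ATP is depleted before ADP is converted to ATP for detection.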

[14] = target: Dual specificity protein kinase CLK4 (Homo sapiens) (UniProt Q9HAZ1); assay: qHTS Assay for Inhibitors of CDC-like Kinase 4 (ADP-FP Assay) (AID 1795); details: Transcreener ADP fluorescence polarization; series mostly up to 50 µM; also: nearly all actives have a fitted effect of over 60% in size; also: potency is read from the fitted curve at half-maximal effect
How it was run: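 Recombinant human Clk4 (6.25 nM) phosphorylated RS repeat peptide (100 uM) with 1 uM ATP in Tris pH 7.5/MgCl2/EGTA/DTT/Triton buffer for one hour. ADP was quantified by Transcreener competitive fluorescence polarization against an ADP calibration curve.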

[15] = target: Ubiquitin carboxyl-terminal hydrolase 1 (Homo sapiens) (UniProt O94782); assay: Inhibitors of USP1/UAF1: Pilot qHTS (AID 504865); details: purified USP1/UAF1, Ub-rhodamine cleavage fluorescence; series mostly up to 54.9 µM; also: nearly all actives have a fitted effect of over 35% in size; also: potency is read from the fitted curve at half-maximal effect
Sequence of Ubiquitin carboxyl-terminal hydrolase 1 (Homo sapiens) (O94782 whole entry, looked up): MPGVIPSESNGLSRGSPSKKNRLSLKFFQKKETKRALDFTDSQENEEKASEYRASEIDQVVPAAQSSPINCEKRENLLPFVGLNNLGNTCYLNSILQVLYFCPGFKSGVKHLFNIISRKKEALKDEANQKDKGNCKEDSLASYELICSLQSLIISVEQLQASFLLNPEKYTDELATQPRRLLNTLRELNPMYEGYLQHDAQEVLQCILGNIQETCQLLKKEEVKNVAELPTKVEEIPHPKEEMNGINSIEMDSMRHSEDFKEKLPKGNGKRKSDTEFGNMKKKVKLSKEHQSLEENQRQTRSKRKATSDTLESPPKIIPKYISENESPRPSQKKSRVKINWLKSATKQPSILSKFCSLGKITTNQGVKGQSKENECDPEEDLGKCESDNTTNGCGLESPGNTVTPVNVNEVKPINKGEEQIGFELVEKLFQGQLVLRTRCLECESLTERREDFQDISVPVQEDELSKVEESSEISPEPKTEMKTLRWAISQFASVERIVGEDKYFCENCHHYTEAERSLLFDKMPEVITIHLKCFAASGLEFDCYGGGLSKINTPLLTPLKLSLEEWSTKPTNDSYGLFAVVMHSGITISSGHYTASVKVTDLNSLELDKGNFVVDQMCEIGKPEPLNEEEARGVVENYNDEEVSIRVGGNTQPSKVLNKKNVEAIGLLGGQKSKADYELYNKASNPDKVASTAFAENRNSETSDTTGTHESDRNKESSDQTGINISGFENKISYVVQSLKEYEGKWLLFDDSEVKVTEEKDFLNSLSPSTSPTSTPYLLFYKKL
How it was run: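 USP1/UAF1 complex (1nM) preincubated with compound 15 min at room temperature, then Ub-Rho substrate (150nM final) added. Fluorescence read kinetically at 480/540 nm, 6 reads every 60 seconds. Buffer: 50mM HEPES pH 7.8, 0.5mM EDTA, 0.1 mg/ml BSA, 1mM TCEP, 0.01% Tween-20.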

[16] = target: 3',5'-cyclic-AMP phosphodiesterase 4B (Homo sapiens) (UniProt Q07343); assay: qHTS Assay for Inhibitors of PDE-IV (AID 607; active = well fitted activation curve with a large enough effect in the main read-out, with a control signal flat, not every such curve was filed as active; also: % of control where 0% means no effect); details: HEK293 ACTOne CNG channel cells, membrane potential fluorescence; series mostly up to 22.9 µM
Sequence of 3',5'-cyclic-AMP phosphodiesterase 4B (Homo sapiens) (Q07343 whole entry, looked up): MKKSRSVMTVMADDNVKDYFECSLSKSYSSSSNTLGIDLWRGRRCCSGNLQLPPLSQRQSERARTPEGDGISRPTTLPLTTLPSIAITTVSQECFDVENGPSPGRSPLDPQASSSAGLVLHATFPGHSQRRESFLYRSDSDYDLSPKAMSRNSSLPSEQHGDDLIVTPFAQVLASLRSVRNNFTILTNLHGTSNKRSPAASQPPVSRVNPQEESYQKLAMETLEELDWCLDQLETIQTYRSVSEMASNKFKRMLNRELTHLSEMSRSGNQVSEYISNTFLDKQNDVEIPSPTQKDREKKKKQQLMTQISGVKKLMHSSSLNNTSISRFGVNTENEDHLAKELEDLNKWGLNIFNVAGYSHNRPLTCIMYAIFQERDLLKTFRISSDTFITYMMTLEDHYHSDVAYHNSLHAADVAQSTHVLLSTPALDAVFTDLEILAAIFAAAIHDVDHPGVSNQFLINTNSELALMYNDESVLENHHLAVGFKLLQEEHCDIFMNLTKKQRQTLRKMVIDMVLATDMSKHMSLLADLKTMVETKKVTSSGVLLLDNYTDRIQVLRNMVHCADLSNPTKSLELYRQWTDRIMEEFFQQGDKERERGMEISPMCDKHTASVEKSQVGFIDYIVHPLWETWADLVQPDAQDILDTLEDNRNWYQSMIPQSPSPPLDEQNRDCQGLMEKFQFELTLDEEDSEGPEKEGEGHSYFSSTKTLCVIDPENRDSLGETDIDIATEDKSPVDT
How it was run: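 Live HEK293 cells with a modified cyclic nucleotide-gated (CNG) channel report intracellular cAMP via membrane-potential dye fluorescence (ex 535/em 590 nm). Endogenous PDE-IV was targeted. Compounds were tested at up to 22.9 uM final; RO 20-1724 100 uM served as control.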

[17] = measured here: cell count channel max response
[18] = measured here: lipid channel max response

Cc1ccccc1-c1nc(N2CCOCC2)c2ccccc2n1
31.7%: max response [11, 17]
inactive: Potency [1] > 11.4 µM | activity change, negative = inhibition [2] 4.71% | activity change, negative = inhibition [4] -2.19% | activity, negative = inhibition [5] 4.23% | Potency [6] > 46 µM | Potency [7] > 46 µM | Potency [8] | Potency [9] | activation [10] 11% | activity change, negative = inhibition [11] 6.43%
active: Potency [3] 2 µM | Potency [12] 15.8 µM | Potency [13] 15.8 µM | Potency [14] 12.6 µM | Potency [15] 28.2 µM
38.9%: max response [11, 18]

COCCn1c(=O)c(-c2ccccc2)nc2cnc(N(C)C)nc21
12.4%: max response [11, 17]
inactive: Potency [1] > 11.4 µM | activity change, negative = inhibition [2] -2% | activity change, negative = inhibition [4] 10.9% | Potency [6] > 9.22 µM | Potency [7] > 46 µM | Potency [9] | activity change, negative = inhibition [11] 6.53% | Potency [12] | Potency [13] | Potency [14] | Potency [15]
13.8%: max response [11, 18]
active: Potency [3] 3.16 µM

CN(C)C(=O)c1ccc(-c2ccc3ncnc(NCc4cccs4)c3c2)cc1
5.7%: max response [11, 17]
active: Potency [3] 15.8 µM | Potency [12] 12.6 µM | Potency [13] 7.08 µM | Potency [14] 14.1 µM
inactive: Potency [1] > 11.4 µM | activity change, negative = inhibition [2] -29.4% | activity change, negative = inhibition [4] 17.3% | activity, negative = inhibition [5] -7.67% | Potency [8] | Potency [9] | activity change, negative = inhibition [11] 6.27% | Potency [15]
12.3%: max response [11, 18]

COc1cccc(Cn2c(=O)c(-c3cc(F)cc(F)c3)nc3cnc(N4CCNCC4)nc32)c1
-28.1%: max response [11, 18]
inactive: Potency [1] > 11.4 µM | Potency [3] | Potency [6] > 9.22 µM | Potency [7] > 46 µM | Potency [16] | Potency [9] | activity change, negative = inhibition [11] -13.2% | Potency [12] | Potency [13] | Potency [14]
-15.6%: max response [11, 17]
active: activity change, negative = inhibition [2] 117% [activator] | activity change, negative = inhibition [4] 225% [activator]

COc1cccc(-c2nc(NC3CCNCC3)c3ccccc3n2)c1
4.05%: max response [11, 18]
active: Potency [3] 12.6 µM | Potency [12] 11.2 µM | Potency [13] 11.2 µM | Potency [14] 12.6 µM
12.9%: max response [11, 17]
inactive: Potency [1] > 11.4 µM | activity change, negative = inhibition [2] 14.7% | activity change, negative = inhibition [4] 23.4% | activity, negative = inhibition [5] 5.39% | Potency [7] > 46 µM | Potency [8] | Potency [16] | Potency [9] | activity change, negative = inhibition [11] 4.76% | Potency [15]
